Measured values taken from PubChem BioAssay AID1259318 (Sanford-Burnham Center for Chemical Genomics, 2017).
Hit rate of the full screen: of about 370,000 compounds, about 3,000 (0.81%) were called active.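 Rule for the calls: active = activity above about 14% (limit read from the data; passing the limit was not always enough); inactive = the rest.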 Shown is part of a subset that was picked to be rich in actives.

molecular target: Nuclear receptor subfamily 1 group D member 1 (Homo sapiens) (UniProt P20393); experiment: modulators of Rev-erb alpha DNA binding, primary screen, biochemical, FITC-DNA, fluorescence polarization, uHTS (AID 1259318); conditions: Rev-erbα–FITC-DNA binding, 90 min, at 10 µM, hits give high values;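 note: 0% = DMSO wells with 35 nM protein and 100% = DMSO wells with 750 nM protein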
Sequence (P20393 whole entry, looked up): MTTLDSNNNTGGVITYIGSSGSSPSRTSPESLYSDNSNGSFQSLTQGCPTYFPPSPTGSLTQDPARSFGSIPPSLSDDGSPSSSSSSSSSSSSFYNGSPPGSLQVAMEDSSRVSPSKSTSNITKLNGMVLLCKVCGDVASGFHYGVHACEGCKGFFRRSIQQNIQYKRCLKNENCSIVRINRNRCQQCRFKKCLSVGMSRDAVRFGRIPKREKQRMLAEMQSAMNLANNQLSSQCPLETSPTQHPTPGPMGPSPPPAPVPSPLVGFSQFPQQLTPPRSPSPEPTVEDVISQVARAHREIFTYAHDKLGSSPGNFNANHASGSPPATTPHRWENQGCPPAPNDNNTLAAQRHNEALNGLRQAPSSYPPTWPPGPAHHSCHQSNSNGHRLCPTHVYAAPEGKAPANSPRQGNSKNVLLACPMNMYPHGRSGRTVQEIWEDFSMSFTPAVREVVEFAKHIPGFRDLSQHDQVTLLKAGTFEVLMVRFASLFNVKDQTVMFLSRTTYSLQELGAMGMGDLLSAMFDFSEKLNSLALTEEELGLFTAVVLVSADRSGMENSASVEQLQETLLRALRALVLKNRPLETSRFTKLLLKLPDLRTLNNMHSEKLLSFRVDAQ

activity, inactive:
COc1ccc(CNC(=O)C2CCN(C(=O)c3ccccc3)CC2)cc1 1.27%
Cc1ccc(S(=O)(=O)NCC(=O)N2CCN(c3ccccn3)CC2)cc1 -1.9%
O=C(COC(=O)Cn1cnc2ccccc21)Nc1cccc2c1C(=O)c1ccccc1C2=O -19.3%
CON(C)S(=O)(=O)c1ccc2c(c1)NC(=O)C1CCCN21 (centres undefined) -3.22%
CCN1C(=O)/C(=C\N2CCOCC2)SC1=S 2.02%
CC1(C)C(C=C(Cl)Cl)C1C(=O)N(Cc1ccc(Cl)cc1)C1CCS(=O)(=O)C1 (centres undefined) 2.8%
CCC1Nc2ncnc(N3CCN(c4ccccc4)CC3)c2N(Cc2ccc(Cl)cc2)C1=O (centres undefined) -0.29%
O=C(/C=C/c1ccc(Cl)cc1)Nc1ccc(Br)cn1 -0.31%
Clc1ccc(-n2c(COc3ccccc3)nnc2SCc2nc3ccccc3[nH]2)cc1 -0.37%
C/C(Cc1ccccc1)=N\NC(=O)CNC(=O)c1cccc(Br)c1 -0.21%
COc1ccc(S(=O)(=O)N2CCOCC2)cc1NC(=O)CSc1ncnc2ccccc12 -2.02%
CC(C)C(C)NC(=O)COc1ncnc2ccccc12 (centres undefined) 1.73%
CSCC[C@H](NC(=O)N1CCn2c1nc1ccccc12)C(=O)NC1CCCCC1 0.83%
O=C1CN(C(=O)COc2c(Cl)cccc2Cl)c2ccccc2N1 -1.39%
Cc1ccc(-c2nc(CS(=O)CC(=O)N3CCN(c4ncccn4)CC3)c(C)o2)cc1 (centres undefined) 4.76%
COc1ccc(N(CC(=O)Nc2cccc3ccccc23)S(C)(=O)=O)c(OC)c1 0.94%
COC(=O)c1cnc(Nc2cc(C)ccc2OC)c2ccccc12 -1.59%
CCOC(=O)c1c(NC(=O)CCCN2CCOCC2)sc2c1CC(C)(C)OC2 2.68%
O=C(O)CSCNC(=O)CC12CC3CC(CC(C3)C1)C2 5.91%
CCN(CCCNC(=O)c1ccc2c(c1)NC(=O)CN2C)c1cccc(C)c1 -3.82%
COC(=O)C[C@H]1C[C@@H]2c3cc(N(C)C)ccc3O[C@@H]2[C@H](CO)O1 7.34%
C=CCN(N=Nc1cccc([N+](=O)[O-])c1)c1cccc([N+](=O)[O-])c1 9.23%
Cc1nn2cc(-c3ccc(Cl)cc3)cnc2c1Br 5.5%
O=C1C(=O)N(Cc2ccc(-c3ccsc3)cc2)c2ccc(OC(F)(F)F)cc21 -0.04%
COCCCNC(=O)CNC(=O)c1nn(-c2ccc(OC)cc2)c(=O)c2ccccc12 -5.1%
COc1ccc(CN2C(=O)C(CC(=O)NCCCCc3ccccc3)CC(C(=O)N3CCOCC3)=C2C)cc1 (centres undefined) 0.56%
O=C(COC(=O)c1cccc(Cl)c1Cl)NC1CCCCCC1 -4.74%
NCC[C@@H](O)C(=O)N[C@@H]1C[C@H](N)[C@@H](O[C@H]2O[C@H](CN)[C@@H](O)[C@H](O)[C@H]2O)[C@H](O)[C@H]1O[C@H]1O[C@H](CO)[C@@H](O)[C@H](N)[C@@H]1O -0.91%
CCCn1c(SCC(=O)Nc2cccc(C(=O)OCC)c2)nnc1-c1ccoc1C -3.66%
CCOC(=O)C1CCN(C(=O)C(C)(C)NC(=O)Nc2ccc(F)c(F)c2)CC1 -2.08%
COc1ccc(S(=O)(=O)N2CCN(c3cnccn3)CC2)cc1 0.63%
Cc1nn2c(NCCN(C)C)c3c(nc2c1-c1ccccc1)CCC3 -0.8%
COc1ccccc1OCCNCC(O)COc1cccc2[nH]c3ccccc3c12 (centres undefined) 0.09%
CCSc1nnc(SCC(=O)NNC(=O)c2ccccc2F)s1 -6.25%
O=S(=O)(c1ccccc1)c1nc(Cc2ccccc2)oc1N1CCOCC1 -4.54%
COc1ccc(-n2nc3c(c2NC(=O)c2ccc(N4C(=O)CCC4=O)cc2)CSC3)cc1 1.69%
O=C(C1CCN(S(=O)(=O)Cc2ccccc2)CC1)N1CCCc2ccccc21 -2.58%
O=C(c1cccc(Br)c1)N1CCN(C2=NS(=O)(=O)c3ccccc32)CC1 1%
CCn1c(=O)cc(SCC(=O)NCCC2=CCCCC2)c2ccccc21 -0.99%
Cc1cc(Br)cn2c(Cc3cccc(F)c3)c(-c3cccc(Br)c3)nc12 8.77%
CCN(CC)c1ccc(NC(=O)CN2CCN(c3ccccn3)CC2)cc1 -0.51%
CCc1c(-c2ccccc2)nc(N)c(C#N)c1-c1cccs1 12%
O=C(CNC(=O)C12CC3CC(CC(C3)C1)C2)OCC(=O)N1CCCCC1 -3.15%
O=C1NC(c2ccccc2)=NC1(Nc1ccccn1)C(F)(F)F (centres undefined) -2.21%
CCn1c(SCC(=O)N(C)C2CCS(=O)(=O)C2)nnc1-c1cccs1 (centres undefined) 1.18%
C#CCNc1nc(C(C)C)nc2c1nnn2Cc1ccccc1F 2.17%
CC1CCCC(NC(=O)CSc2nccn2C)C1C (centres undefined) -3.46%
Cc1ccc(S(=O)(=O)N(Cc2cc3ccccc3[nH]c2=O)CC2CCCO2)cc1 (centres undefined) -1.97%
COc1ccc(CNC(=O)C2CCN(C(=O)c3ccco3)CC2)cc1 -1.19%
O=C(N[C@H]1CC[C@H](CC(=O)N2CCCCC2)O[C@@H]1CO)c1cccc(F)c1 3.8%
c1cncc(CNc2ccnc(-c3ccc4c(c3)OCO4)n2)c1 3.58%
CSc1ncnc2c1ncn2CC(=O)C1CCC2C3CCC4=CC(=O)CCC4(C)C3CCC12C (centres undefined) -3.58%
COc1ccc(CCNc2cc(C)nc3c(-c4ccc(Cl)cc4)c(C)nn23)cc1OC 7%
COc1ccc(CCNC(=O)CSc2nc(C)nc3c2oc2ccccc23)cc1OC -3.78%
Cc1cccc(OCCC(=O)Nc2cc(S(=O)(=O)N3CCCCC3)ccc2N2CCOCC2)c1 -0.99%
O=C(CSc1nc2[nH]c(=O)[nH]c(=O)c2s1)Nc1cccc(F)c1 -1.8%
O=C(NCc1cccnc1)c1ccc(CS(=O)(=O)c2ccc(Br)cc2)o1 -2.47%
COc1ccc(CNS(=O)(=O)c2cc(Br)ccc2Br)cc1 6.25%
O=C1CC2(CCCC2)Oc2ccc(Cl)cc21 1.88%
Cc1ccc(NC(=O)c2cc(C)nn2-c2ccccc2)c(C)c1 2.36%
O=C(COc1ccccc1O)NC1CCCC1 2.25%
CCOc1ccc(C2NC(=S)NC3=C2CCc2ccccc23)cc1 (centres undefined) 7.82%
CCOC(=O)C1CCN(C(=O)CN2C(=O)NC(C)(c3ccc4cc(OC)ccc4c3)C2=O)CC1 (centres undefined) -4.48%
COc1ccc2sc(-c3ccccc3OC)c(-c3ccc(OCCN4CCCC4)cc3)c2c1 2.94%
Cc1ccc(-n2c(COc3ccccc3)nnc2SCC(=O)Nc2ccc3c(c2)OCCO3)cc1 1.23%
Cc1cccc(C)c1NC(=O)CSc1nc2c([nH]1)c(=O)n(C)c(=O)n2C 3.98%
Cc1ccc2c(C(=O)CN3CCCC3)c(C)[nH]c2c1 -0.66%
CCN(CC)S(=O)(=O)c1ccc(C(=O)N2CCN(C3=NS(=O)(=O)c4ccccc43)CC2)cc1 -1.88%
Nc1cccc(OCCCCCOc2cccc(N)c2)c1 5%

activity, active:
CC(C)C(C)NC(=O)COc1nc2ccccc2nc1N(C)C1CCCCC1 (centres undefined) 62.5%
O=C1Cc2ccccc2Sc2ccc(Cl)cc21 15.6%
Cc1cc(C)c2c(-c3ccc(F)cc3)c(C#N)c(=O)n(C)c2n1 56.8%
Cc1nc(SCC(=O)Nc2cc(C)on2)c2c3c(sc2n1)CCCC3 27%
CN1C(=O)c2ccc(C(=O)Nc3ccc(Br)cn3)cc2C1=O 73.7%
COc1ccc(-c2nnc3ccc(SCc4ccccc4)nn23)cc1 25.6%
O=C(COC(=O)c1cccc(Br)c1)Nc1cccc2c1C(=O)c1ccccc1C2=O 114%
Cc1ccc(NS(=O)(=O)c2cc3c(cc2Br)NC(=O)CO3)cc1C 23.4%
COc1ccc(CCNC(=O)CSc2nc(-c3ccc(OC)c(OC)c3)ccc2C#N)cc1 56%
CCOc1cccc(C(=O)Nc2nnc(-c3cccs3)s2)c1 23.2%
COCc1cc(C)nc(SCC(=O)Nc2cccc(C)c2)c1C#N 20.6%
Cc1cccc(Nc2nc3c(S(=O)(=O)c4ccccc4)nnn3c3ccccc23)c1C 47.9%
Cc1nonc1NC(=O)CSc1nc2ccccc2cc1C#N 39.8%
CSc1ccc(-c2c(C#N)c(N)nc3c2c(C)nn3-c2ccccc2)cc1 59.1%
COc1cc(OC)cc(-c2c(C#Cc3ccsc3)c3cc(-c4ccc(SC)cc4)ccc3n2C)c1 34.1%
CCn1c(SCC(=O)Nc2cccc(F)c2)nnc1-c1cc2cc(Br)ccc2o1 56.3%
Cc1cc2cc3c(cc2nc1SCC(=O)Nc1c(C)cccc1C)CCC3 63.4%
COc1ccc(CC(=O)Nc2ccc(-c3nnc(-c4ccc(C)cc4)o3)cc2)cc1 26.4%
Cc1cc(=O)oc(C)c1C(=O)N1CCCCC1 20.1%
COc1ccc(C2=NN(C(=O)CSc3nc(=O)n4ccc(C)cc4n3)C(c3ccc(C)cc3)C2)cc1 (centres undefined) 37.8%
